About 83,000 compounds went through this panel and 20% of them were active in at least one assay; those are over-represented in the sample as a whole.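 The test compound was applied at a single concentration to cells in 96-well plates for 48 hours, and percent growth was recorded.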 Values without a mark were called inactive. Active and inactive are the calls of the source. The calls were made as follows: active = growth percent below 10; inactive = the rest.

The values below come from PubChem BioAssay (NCI).

Among the test systems are HCT-15 colon; HT29 colon; SNB-75 CNS; SNB-19 CNS; U251 CNS; PC-3 prostate; SK-MEL-5 melanoma; UACC-62 melanoma; LOX IMVI melanoma; SK-MEL-28 melanoma; SK-MEL-2 melanoma; EKVX NSCLC; UO-31 renal; TK-10 renal; ACHN renal; CAKI-1 renal; A498 renal; CCRF-CEM leukemia; MOLT-4 leukemia; SN12C renal.
What all share (assay): NCI-60 one-dose screen, 48 h (100 = growth as untreated, 0 = no growth, -100 = all killed)
Common to all, as to conditions: 10 µM unless noted

In the case of `C=C(C)[C@@H]1CC[C@]2(C(=O)N3CCNCC3)CC[C@]3(C)[C@H](CC[C@@H]4[C@@](C)(CCC(=O)N5CCNCC5)[C@H](C(=C)C)CC[C@]43C)[C@@H]12`, the growth with HCT-15 colon is 30.8%; in the experiment on HT29 colon, 26.1%; in the experiment on SNB-75 CNS, 86.3%; in the experiment on SNB-19 CNS, 99%; in the experiment on U251 CNS, 7.62% (active); in the experiment on PC-3 prostate it was 57.7%. For the same molecule, the growth in the experiment on SK-MEL-5 melanoma was 89.7%; in the experiment on UACC-62 melanoma, 104%; in the experiment on LOX IMVI melanoma it was 44.4%; with SK-MEL-28 melanoma it was 96.7%; in the experiment with SK-MEL-2 melanoma it was 102%; with EKVX NSCLC, 102%. Moreover, the growth in the experiment with UO-31 renal is 64.3%; in the experiment with TK-10 renal, 93.6%; in the experiment on ACHN renal, 93.9%; in the experiment on CAKI-1 renal, 92.7%; in the experiment with A498 renal, 76.2%; in the experiment on CCRF-CEM leukemia, 3.76% (active). In the experiment with MOLT-4 leukemia, the growth was 24.7%.

Take `Cc1nc2sc(C(=O)Nc3ccccn3)c(N)c2cc1C(C)O` (stereo unspecified): the growth with HCT-15 colon is 36.4%; in the experiment with HT29 colon it was 27.4%; with SNB-75 CNS it was 89.3%; with SNB-19 CNS, 64.7%; in the experiment with U251 CNS, 48.8%; with PC-3 prostate it was 72.7%. In addition, the growth is 45% in the experiment on SK-MEL-5 melanoma; 67.1% in the experiment on LOX IMVI melanoma; 67.4% in the experiment with SK-MEL-28 melanoma; 53.9% in the experiment on SK-MEL-2 melanoma; 86% with EKVX NSCLC; 93.7% with SN12C renal. The growth with UO-31 renal was 78.4%; in the experiment on TK-10 renal, 79.4%; in the experiment with ACHN renal, 89%; with CAKI-1 renal it was 85.5%; with A498 renal, 77.1%; in the experiment with CCRF-CEM leukemia it was 49.6%. In addition, in the experiment with MOLT-4 leukemia, the growth was 64.1%.

Turning to `O=C(/C=C/c1ccccc1Cl)c1cccc(OCCCCOc2cccc(C(=O)/C=C/c3ccccc3Cl)c2)c1`, the growth with HCT-15 colon was 103%; in the experiment on HT29 colon, 96.9%; with SNB-75 CNS, 86%; in the experiment on SNB-19 CNS, 100%; with U251 CNS it was 90.3%; in the experiment with PC-3 prostate, 91.1%. Moreover, the growth with SK-MEL-5 melanoma was 99.5%; in the experiment with UACC-62 melanoma, 85.5%; in the experiment with LOX IMVI melanoma, 102%; with SK-MEL-28 melanoma, 99.7%; with SK-MEL-2 melanoma, 110%; with EKVX NSCLC, 107%. In addition, the growth with UO-31 renal is 83.9%; with TK-10 renal it was 118%; in the experiment on ACHN renal it was 98.4%; in the experiment with CAKI-1 renal, 93.4%; with A498 renal it was 109%; in the experiment with CCRF-CEM leukemia, 91.8%. Moreover, the growth with MOLT-4 leukemia is 93.9%.

As for `Cc1cc2oc(/C=C/c3ccccc3)cc(=O)c2c(C)c1Cl`, the growth in the experiment with HCT-15 colon was 95.7%; with HT29 colon, 107%; in the experiment with SNB-75 CNS it was 116%; in the experiment with SNB-19 CNS, 89.8%; in the experiment with U251 CNS, 94.3%; in the experiment on PC-3 prostate it was 96.7%. The growth is 96% with SK-MEL-5 melanoma; 90.5% in the experiment with UACC-62 melanoma; 109% with LOX IMVI melanoma; 94.6% with SK-MEL-28 melanoma; 103% in the experiment on SK-MEL-2 melanoma; 101% in the experiment with EKVX NSCLC. For the same molecule, the growth in the experiment on UO-31 renal was 94.4%; with TK-10 renal, 91.6%; in the experiment on ACHN renal, 110%; in the experiment with CAKI-1 renal it was 84.6%; in the experiment on A498 renal it was 142%; in the experiment on CCRF-CEM leukemia, 99.2%. Besides, the growth with MOLT-4 leukemia is 62.6%.

For `COc1ccc(-c2nc(SCC(=O)Nc3nc4ccc(C)cc4s3)[nH]c(=O)c2C#N)cc1OC`, the growth with HCT-15 colon was 104%; in the experiment on HT29 colon, 107%; in the experiment with SNB-75 CNS, 60.4%; in the experiment with SNB-19 CNS, 101%; in the experiment on U251 CNS, 104%; in the experiment with PC-3 prostate it was 93.2%. The growth with SK-MEL-5 melanoma was 97.7%; with LOX IMVI melanoma, 90.4%; with SK-MEL-28 melanoma, 108%; in the experiment on SK-MEL-2 melanoma, 115%; in the experiment with EKVX NSCLC, 97%; with SN12C renal it was 95.9%. Further, the growth is 61% with UO-31 renal; 164% with TK-10 renal; 96.3% in the experiment with ACHN renal; 74.7% in the experiment on CAKI-1 renal; 102% in the experiment on A498 renal; 110% with CCRF-CEM leukemia. In the experiment on MOLT-4 leukemia, the growth was 99.4%.

In the case of `O=C1O[C@@H](c2ccccc2Cl)[C@@H]2c3cc4c(cc3CCN12)OCO4`, the growth is 101% in the experiment on HCT-15 colon; 86.4% in the experiment with HT29 colon; 91.7% with SNB-75 CNS; 99.4% in the experiment on SNB-19 CNS; 86% in the experiment on U251 CNS; 87.7% in the experiment with PC-3 prostate. For the same molecule, the growth in the experiment on SK-MEL-5 melanoma was 96.6%; with UACC-62 melanoma it was 78.7%; in the experiment on LOX IMVI melanoma, 99.5%; with SK-MEL-28 melanoma, 118%; in the experiment with SK-MEL-2 melanoma, 91.7%; in the experiment on EKVX NSCLC, 101%. Moreover, the growth is 74.6% in the experiment on UO-31 renal; 89.1% with TK-10 renal; 105% with ACHN renal; 105% with CAKI-1 renal; 105% in the experiment with CCRF-CEM leukemia; 90.5% with MOLT-4 leukemia.

Turning to `COCCn1cc(-c2csc(-c3c[nH]c4ccc(F)cc34)n2)c2cccnc21`, the growth is 14.7% in the experiment with HCT-15 colon; 11.8% in the experiment on HT29 colon; 39.7% in the experiment with SNB-75 CNS; 58.1% with SNB-19 CNS; 32.5% with U251 CNS; 22.5% in the experiment with PC-3 prostate. In addition, the growth is 1.53% (active) with SK-MEL-5 melanoma; 42.5% in the experiment with UACC-62 melanoma; 21.8% in the experiment with LOX IMVI melanoma; 46.6% in the experiment on SK-MEL-28 melanoma; 25.3% in the experiment with SK-MEL-2 melanoma; 38% in the experiment with EKVX NSCLC. For the same molecule, the growth was 38.4% with UO-31 renal; 33.1% in the experiment on TK-10 renal; 41.9% in the experiment on ACHN renal; 45.3% with CAKI-1 renal; 9.07% (active) in the experiment on A498 renal; 20.1% in the experiment on CCRF-CEM leukemia. Also, the growth in the experiment on MOLT-4 leukemia was 14.2%.

As for `Clc1ccc2nn3c4ccccc4c(OCCN4CCOCC4)nc3c2c1`, the growth in the experiment on HCT-15 colon is 89.8%; in the experiment on HT29 colon it was 95.5%; in the experiment with SNB-75 CNS it was 76.8%; in the experiment on SNB-19 CNS it was 81.1%; in the experiment on U251 CNS, 84.5%; with PC-3 prostate, 92.8%. The growth is 83.7% in the experiment on SK-MEL-5 melanoma; 84.2% in the experiment on LOX IMVI melanoma; 110% with SK-MEL-28 melanoma; 112% in the experiment with SK-MEL-2 melanoma; 84.3% in the experiment with EKVX NSCLC; 87.9% in the experiment on SN12C renal. Moreover, the growth was 49.2% in the experiment on UO-31 renal; 84.8% in the experiment on TK-10 renal; 70.7% in the experiment on ACHN renal; 50.4% with CAKI-1 renal; 3.87% (active) with A498 renal; 96.2% in the experiment on CCRF-CEM leukemia. For the same molecule, the growth with MOLT-4 leukemia is 95.3%.
